From PubChem BioAssay AID1159580 (chemical genetic matrix, 2015)
Screen size: about 5,500 compounds; about 2,000 (36%) were called active. About 18% were inconclusive and are not listed. No stated cut-off is given here; in the data, active means normalized growth mostly below about 0.91 (no sharp cut-off); inconclusive means no clear call, values can overlap the other calls; inactive means mostly above about 0.92. Some of the results follow.

Test: chemical genetic growth profiling, strain panel (AID 1159580);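 further: tested at 20 µM; growth read once vehicle control cultures reached saturation at 30 °C; 1 = growth at the plate median or of vehicle wells; lower values mean less growth of the strain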
Settings: growth OD

Measured: normalized growth

CCCCCC(=O)O[C@]1(C(C)=O)CCC2C3CCC4=CC(=O)CC[C@]4(C)C3CC[C@@]21C (some centres undefined)
inactive: S. cerevisiae deletion strains, locus YJR066W, strain TOR1, active compounds read low 0.939 | S. cerevisiae deletion strains, locus YKL009W, strain mrt4, active compounds read low 1.01 | S. cerevisiae deletion strains, locus YKL068W, active compounds read low 1 | S. cerevisiae deletion strains, locus YKL085W, strain MDH1 (second series), active compounds read low 1.01 | S. cerevisiae deletion strains, locus YKL085W, strain MDH1, active compounds read low 1.01 | S. cerevisiae deletion strains, locus YKL160W, strain elf1, active compounds read low 0.998 | S. cerevisiae deletion strains, locus YKL190W, strain CNB1, active compounds read low 1.01 | S. cerevisiae deletion strains, locus YKR001C, strain vps1, active compounds read low 1.01 | S. cerevisiae deletion strains, locus YKR026C, strain gcn3, active compounds read low 1 | S. cerevisiae deletion strains, locus YKR091W, strain srl3, active compounds read low 0.99 | S. cerevisiae deletion strains, locus YLL001W, strain dnm1, active compounds read low 1 | S. cerevisiae deletion strains, locus YLL026W, active compounds read low 1.01 | S. cerevisiae deletion strains, locus YLL041C, strain sdh2, active compounds read low 0.99 | S. cerevisiae deletion strains, locus YLR027C, strain aat2, active compounds read low 1 | S. cerevisiae deletion strains, locus YLR039C, strain RIC1, active compounds read low 1.02 | S. cerevisiae deletion strains, locus YLR058C, strain SHM2, active compounds read low 1.02 | S. cerevisiae deletion strains, locus YLR102C, strain apc9, active compounds read low 1.01 | S. cerevisiae deletion strains, locus YLR113W, strain HOG1, active compounds read low 0.988 | S. cerevisiae deletion strains, locus YLR221C, strain rsa3, active compounds read low 0.999 | S. cerevisiae deletion strains, locus YLR258W, strain gsy2, active compounds read low 1 | S. cerevisiae deletion strains, locus YLR262C, strain YPT6 (second series), active compounds read low 1.02 | S. cerevisiae deletion strains, locus YLR262C, strain YPT6, active compounds read low 1.09 | S. cerevisiae deletion strains, locus YLR268W, strain sec22, active compounds read low 1.02 | S. cerevisiae deletion strains, locus YLR320W, strain mms22, active compounds read low 1.01 | S. cerevisiae deletion strains, locus YLR330W, strain CHS5, active compounds read low 1.01 | S. cerevisiae deletion strains, locus YLR342W, strain FKS1 (second series), active compounds read low 0.997 | S. cerevisiae deletion strains, locus YLR342W, strain FKS1, active compounds read low 0.996 | S. cerevisiae deletion strains, locus YLR357W, strain rsc2, active compounds read low 1.01 | S. cerevisiae deletion strains, locus YLR370C, strain arc18, active compounds read low 0.998 | S. cerevisiae deletion strains, locus YLR371W, strain rom2, active compounds read low 1.01 | S. cerevisiae deletion strains, locus YLR384C, strain iki3, active compounds read low 0.996 | S. cerevisiae deletion strains, locus YLR418C, strain cdc73, active compounds read low 1.01 | S. cerevisiae deletion strains, locus YML016C, strain PPZ1, active compounds read low 1 | S. cerevisiae deletion strains, locus YML032C, strain rad52, active compounds read low 1.01 | S. cerevisiae deletion strains, locus YML120C, strain ndi1, active compounds read low 1 | S. cerevisiae deletion strains, locus YML124C, strain tub3, active compounds read low 1 | S. cerevisiae deletion strains, locus YMR058W, strain fet3, active compounds read low 1.01 | S. cerevisiae deletion strains, locus YMR078C, strain ctf18, active compounds read low 1.01 | S. cerevisiae deletion strains, locus YMR125W, strain sto1, active compounds read low 1.01 | S. cerevisiae deletion strains, locus YMR129W, active compounds read low 1 | S. cerevisiae deletion strains, locus YMR205C, strain PFK2, active compounds read low 0.973 | S. cerevisiae deletion strains, locus YMR223W, strain ubp8, active compounds read low 1.01 | S. cerevisiae deletion strains, locus YMR231W, strain pep5, active compounds read low 1 | S. cerevisiae deletion strains, locus YMR307W, strain GAS1, active compounds read low 1.1 | S. cerevisiae deletion strains, locus YNL067W, strain RPL9B, active compounds read low 0.998 | S. cerevisiae deletion strains, locus YNL071W, strain lat1, active compounds read low 1 | S. cerevisiae deletion strains, locus YNL128W, strain TEP1, active compounds read low 1.02 | S. cerevisiae deletion strains, locus YNL183C, strain NPR1, active compounds read low 0.965 | S. cerevisiae deletion strains, locus YNL209W, strain ssb2, active compounds read low 1 | S. cerevisiae deletion strains, locus YNL233W, strain BNI4, active compounds read low 1.03 | S. cerevisiae deletion strains, locus YNL248C, strain rpa49, active compounds read low 1 | S. cerevisiae deletion strains, locus YNL250W, strain rad50, active compounds read low 1.01 | S. cerevisiae deletion strains, locus YNL271C, strain bni1, active compounds read low 1.02 | S. cerevisiae deletion strains, locus YNL298W, strain CLA4, active compounds read low 1.02 | S. cerevisiae deletion strains, locus YNL307C, strain MCK1, active compounds read low 1.01 | S. cerevisiae deletion strains, locus YNL322C, strain KRE1 (second series), active compounds read low 0.999 | S. cerevisiae deletion strains, locus YNL322C, strain KRE1, active compounds read low 1.01 | S. cerevisiae deletion strains, locus YNR049C, strain mso1, active compounds read low 1 | S. cerevisiae deletion strains, locus YNR052C, strain pop2, active compounds read low 1.02 | S. cerevisiae deletion strains, locus YOL012C, strain htz1 1.02 | S. cerevisiae deletion strains, locus YOL147C, strain pex11, active compounds read low 1 | S. cerevisiae deletion strains, locus YOR001W, strain rrp6, active compounds read low 1.01 | S. cerevisiae deletion strains, locus YOR061W, strain CKA2, active compounds read low 1 | S. cerevisiae deletion strains, locus YOR069W, strain VPS5, active compounds read low 1.01 | S. cerevisiae deletion strains, locus YOR070C, strain gyp1, active compounds read low 1 | S. cerevisiae deletion strains, locus YOR080W, strain dia2, active compounds read low 1 | S. cerevisiae deletion strains, locus YOR083W, strain WHI5, active compounds read low 0.997 | S. cerevisiae deletion strains, locus YOR106W, strain vam3, active compounds read low 1.01 | S. cerevisiae deletion strains, locus YOR136W, strain idh2, active compounds read low 1.02 | S. cerevisiae deletion strains, locus YOR144C, strain elg1, active compounds read low 1.01 | S. cerevisiae deletion strains, locus YOR184W, strain ser1, active compounds read low 0.969 | S. cerevisiae deletion strains, locus YOR231W, strain MKK1, active compounds read low 0.976 | S. cerevisiae deletion strains, locus YOR265W, strain rbl2, active compounds read low 0.998 | S. cerevisiae deletion strains, locus YOR270C, strain vph1, active compounds read low 1.04 | S. cerevisiae deletion strains, locus YOR290C, strain snf2, active compounds read low 0.959 | S. cerevisiae deletion strains, locus YOR316C, strain cot1, active compounds read low 1.01 | S. cerevisiae deletion strains, locus YPL051W, strain arl3, active compounds read low 1.01 | S. cerevisiae deletion strains, locus YPL055C, strain LGE1, active compounds read low 1.01 | S. cerevisiae deletion strains, locus YPL078C, strain atp4, active compounds read low 1.01 | S. cerevisiae deletion strains, locus YPL106C, strain sse1, active compounds read low 0.986 | S. cerevisiae deletion strains, locus YPL240C, strain hsp82, active compounds read low 0.991 | S. cerevisiae deletion strains, locus YPL241C, strain CIN2, active compounds read low 1 | S. cerevisiae deletion strains, locus YPL256C, strain CLN2, active compounds read low 0.958 | S. cerevisiae deletion strains, locus YPR119W, strain clb2, active compounds read low 1.01 | S. cerevisiae deletion strains, locus YPR141C, strain kar3, active compounds read low 1.01 | S. cerevisiae deletion strains, locus YPR163C, strain tif3, active compounds read low 1.01 | S. cerevisiae deletion strains, locus YPR167C, strain met16, active compounds read low 1.01 | S. cerevisiae deletion strains, strain wtn01, active compounds read low 1.01 | S. cerevisiae strains, strain wild type, active compounds read low 1.01
